Measurements as given in PubChem BioAssay (NCI).
Compounds without any hit were thinned out: in the full panel of roughly 83,000, 20% have a hit.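 Results are percent growth after 48 hours of single-concentration exposure. 100 means growth as in untreated cells, lower positive values show inhibition; negative values down to -100 show cell death.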 A number with no mark means an inactive call. The source made the active and inactive calls. Rule for the calls: active = growth percent below 10; inactive = the rest.

Assays:
Assay in all cases: NCI-60 one-dose screen, 48 h (100 = growth as untreated, 0 = no growth, -100 = all killed)
NCI-H23 lung = details: 10 µM unless noted
786-0 renal = details: 10 µM unless noted
MDA-MB-231 breast = details: 10 µM unless noted
SF-268 CNS = details: 10 µM unless noted
SF-539 CNS = details: 10 µM unless noted
M14 melanoma = details: 10 µM unless noted
HCT-15 colon = details: 10 µM
UACC-62 melanoma = details: 10 µM unless noted
LOX IMVI melanoma = details: 10 µM unless noted
SK-MEL-28 melanoma = details: 10 µM unless noted
ACHN renal = details: 10 µM unless noted
OVCAR-5 ovarian = details: 10 µM unless noted
OVCAR-3 ovarian = details: 10 µM unless noted
NCI/ADR-RES ovarian = details: 10 µM unless noted
T-47D breast = details: 10 µM unless noted
MDA-MB-435 melanoma = details: 10 µM unless noted
SW-620 colon = details: 10 µM unless noted
MCF7 breast = details: 10 µM unless noted
KM12 colon = details: 10 µM unless noted
DU-145 prostate = details: 10 µM unless noted

Question: Which results are given for `O1[As]2O[As]3O[As]1O[As](O2)O3`?
Answer: growth (NCI-H23 lung): 6.46% (active); growth (786-0 renal): 10.7%; growth (MDA-MB-231 breast): -22.8% (active); growth (SF-268 CNS): 5.42% (active); growth (SF-539 CNS): -4.27% (active); growth (M14 melanoma): -24.2% (active); growth (HCT-15 colon): -23.4% (active); growth (UACC-62 melanoma): -53.3% (active); growth (LOX IMVI melanoma): 0.399% (active); growth (SK-MEL-28 melanoma): -17.6% (active); growth (ACHN renal): 28%; growth (OVCAR-5 ovarian): 18.7%; growth (OVCAR-3 ovarian): -35.3% (active); growth (NCI/ADR-RES ovarian): 13.8%; growth (T-47D breast): 22.9%; growth (MDA-MB-435 melanoma): 14.1%; growth (SW-620 colon): 4.74% (active); growth (MCF7 breast): 6.19% (active); growth (KM12 colon): 39%

Question: With `NC(=O)C(Br)CBr` (stereo not drawn) as the molecule, how does the growth (NCI-H23 lung) read?
Answer: 24.1%

Question: And the growth (DU-145 prostate)?
Answer: -28.2% (active)

Question: What about the growth (MDA-MB-231 breast) of the same molecule?
Answer: 14.3%

Question: And the growth (SF-268 CNS)?
Answer: -23.1% (active)

Question: What about the growth (SF-539 CNS) of the same molecule?
Answer: 39.2%

Question: What about the growth (M14 melanoma) of the same molecule?
Answer: -88.3% (active)

Question: What about the growth (HCT-15 colon) of the same molecule?
Answer: -7.98% (active)

Question: What about the growth (UACC-62 melanoma) of the same molecule?
Answer: 19.9%

Question: And the growth (LOX IMVI melanoma)?
Answer: 3.13% (active)

Question: What about the growth (SK-MEL-28 melanoma) of the same molecule?
Answer: -28% (active)

Question: And the growth (ACHN renal)?
Answer: -76.2% (active)

Question: And the growth (OVCAR-5 ovarian)?
Answer: 10.9%

Question: What about the growth (OVCAR-3 ovarian) of the same molecule?
Answer: -85.1% (active)

Question: What about the growth (NCI/ADR-RES ovarian) of the same molecule?
Answer: 15.3%

Question: What about the growth (T-47D breast) of the same molecule?
Answer: 1.22% (active)

Question: What about the growth (MDA-MB-435 melanoma) of the same molecule?
Answer: -73.3% (active)

Question: And the growth (SW-620 colon)?
Answer: -59.3% (active)

Question: What about the growth (MCF7 breast) of the same molecule?
Answer: 2.57% (active)

Question: What about the growth (KM12 colon) of the same molecule?
Answer: 71.4%

Question: With `COc1cc(NCCCCCN=C(N)N)c2ncccc2c1` as the molecule, how does the growth (NCI-H23 lung) read?
Answer: 4.89% (active)

Question: What about the growth (786-0 renal) of the same molecule?
Answer: 86.3%

Question: What about the growth (DU-145 prostate) of the same molecule?
Answer: 103%

Question: And the growth (MDA-MB-231 breast)?
Answer: 50.8%

Question: What about the growth (SF-268 CNS) of the same molecule?
Answer: 3.28% (active)

Question: What about the growth (SF-539 CNS) of the same molecule?
Answer: 23.8%

Question: And the growth (M14 melanoma)?
Answer: 99.3%

Question: What about the growth (HCT-15 colon) of the same molecule?
Answer: 99.2%

Question: And the growth (UACC-62 melanoma)?
Answer: 89.3%

Question: And the growth (LOX IMVI melanoma)?
Answer: 66.4%

Question: And the growth (SK-MEL-28 melanoma)?
Answer: 89.7%

Question: What about the growth (ACHN renal) of the same molecule?
Answer: 105%

Question: And the growth (OVCAR-5 ovarian)?
Answer: 97.3%

Question: What about the growth (OVCAR-3 ovarian) of the same molecule?
Answer: 0.151% (active)

Question: And the growth (NCI/ADR-RES ovarian)?
Answer: 104%

Question: What about the growth (T-47D breast) of the same molecule?
Answer: 11.8%

Question: And the growth (MDA-MB-435 melanoma)?
Answer: 104%

Question: And the growth (SW-620 colon)?
Answer: 58.9%

Question: And the growth (MCF7 breast)?
Answer: -51.1% (active)

Question: What about the growth (KM12 colon) of the same molecule?
Answer: 32.6%
